Reference: PubChem BioAssay AID1209 (Sanford-Burnham Center for Chemical Genomics, 2008)
The whole screen tested about 190,000 compounds, of which about 810 (0.43%) were called active. No stated cut-off is given here; in the data, active means inhibition above about 50%; inactive means the rest. The list comes from a sample in which actives are over-represented; it also holds similar structures and randomly drawn compounds.

molecular target: Mannose-6-phosphate isomerase (Homo sapiens) (UniProt P34949); experiment: inhibitors of human PMI, primary screen, biochemical, fluorescence intensity, coupled assay (AID 1209); details: purified PMI enzyme, at 20 µM, hits give high values;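 further: plate controls were DMSO vehicle for no effect and wells lacking substrate for full effect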
Sequence (P34949 whole entry, looked up): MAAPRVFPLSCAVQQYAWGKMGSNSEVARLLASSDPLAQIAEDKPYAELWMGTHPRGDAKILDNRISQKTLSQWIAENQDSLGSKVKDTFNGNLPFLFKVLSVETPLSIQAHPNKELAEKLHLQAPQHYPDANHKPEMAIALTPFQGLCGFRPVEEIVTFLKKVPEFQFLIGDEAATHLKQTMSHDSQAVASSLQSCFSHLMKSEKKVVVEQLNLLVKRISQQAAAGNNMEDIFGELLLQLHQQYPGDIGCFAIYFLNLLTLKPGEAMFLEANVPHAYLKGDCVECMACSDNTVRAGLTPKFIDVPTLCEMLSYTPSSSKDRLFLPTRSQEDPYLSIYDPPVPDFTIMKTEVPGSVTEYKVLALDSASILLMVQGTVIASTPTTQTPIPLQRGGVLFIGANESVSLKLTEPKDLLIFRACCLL

inhibition, inactive:
COc1ccc(C(=S)N2CCN(c3cccc(Cl)c3)CC2)c(OC)c1 20.6%
Cc1ccc(C(=O)c2c(NC(=O)c3ccccc3C)sc(C)c2C)cc1 12.9%
O=C1Nc2ccccc2C(O)(C(=O)NCc2ccco2)N1c1ccccc1 (stereo not given) 1.5%
C/C(=N\NC(=O)Cc1ccccc1)c1cccs1 9.1%
CN(C)c1ccc(NC(=O)Cn2ncn3c(cc4ccccc43)c2=O)cc1 22.7%
COC(=O)c1ccc(CN(C)S(=O)(=O)c2ccc(C)cc2)o1 -1.6%
Cc1ccc(S(=O)(=O)ON=C2CCN(S(=O)(=O)c3ccccc3)CC2)cc1 8%
O=[N+]([O-])c1ccc(N/N=C/c2cccc(O)c2O)c(S(=O)(=O)N2CCOCC2)c1 16.7%
CCCN1CCCc2ccccc21 -40.1%
CCN1CCCC1CNC(=O)CSc1cc(=O)n(C)c2cc(Cl)ccc12 (stereo not given) -0.3%
Cc1nc2cc(NC(=O)N3CCCCC3)ccc2n1C 16.1%
Cc1cc(C)c(O)c(N)c1 33.4%
COc1cccc(/C=N/NC(=O)Cn2ccnc2C)c1 14.6%
COc1ccccc1-c1nnc(SCC(=O)O)n1-c1ccccc1 0.5%
CC1CCN(C(=O)CCc2nnc(-c3ccccc3)o2)CC1 1.6%
O=C1CCC([N+](=O)[O-])C(c2cccc(Br)c2)N1 (stereo not given) -1%
CC(NC(=O)c1ccc(C(F)(F)F)cc1)C(c1ccccc1)N1CCOCC1 (stereo not given) -8.2%
N#CCc1c(C#N)c(N)nc(N2CCCC(O)C2)c1C#N (stereo not given) 10%
C=CCN(CC=C)C(=O)Nc1ccc2nc(C)sc2c1 8.1%
Cc1c(Br)c(=O)oc2c(Br)c(O)c(O)cc12 12.8%
COc1ccc(N2CCN(C(=O)c3ccc(F)cc3)CC2)c([N+](=O)[O-])c1 -4.8%
CCOC(=O)c1ccccc1N/C=C1\CCCCC1=O -4.9%
CCOC(=O)c1sc(=S)n(-c2ccccc2OC)c1N 21.8%
O=C(Nc1ccc(S(=O)(=O)Nc2ncccn2)cc1)c1ccccc1NS(=O)(=O)c1ccc(F)cc1 2.8%
Cc1cc2c(C)cc(=O)oc2c2c1NCCC2 25.3%
Nc1[nH]n2c(=O)cc(-c3ccccc3)nc2c1N=Nc1ccc2c(c1)OCO2 28%
Cc1ccc(C(C(=O)NC2CCCCC2)N2CCC3(CC2)OCCO3)cc1 (stereo not given) 1.6%
Cc1c(Cl)cccc1NC(=S)NN 5.2%
CCN=c1scc(C)n1/N=C/c1cc(Br)c(O)c(Br)c1 -24.9%
Cc1ccc(Nc2nnns2)cc1C 47.5%
CCOC(=O)N1CCN(Cc2ccc(F)cc2F)CC1 -1.3%
COC(=O)c1ccc2c(=O)n(-c3ccccc3)c(=S)[nH]c2c1 0.9%
COc1cc(C(=O)ON=C2C=C(C)C(=O)C(C)=C2)cc(OC)c1OC 31.7%
COc1ccccc1-n1c(-c2ccc(NS(C)(=O)=O)cc2)n[nH]c1=S -0.6%
Cn1c(SCC(=O)N2CCc3ccccc32)nnc1-c1ccc(S(=O)(=O)N2CCCC2)cc1 18.8%
CCC(Oc1ccc2c(c1)C(=O)CC(C)(C)O2)C(=O)NCCN1CCCCCC1 (stereo not given) 20%
COc1ccc2[nH]c(=O)c(CN(Cc3cccs3)C(=S)Nc3ccccc3)cc2c1 22.8%
CCOC(=O)Cc1cnc(N)s1 2.1%
CCCn1c(SCC(=O)Nc2cc(S(=O)(=O)N3CCOCC3)ccc2OC)n[nH]c1=O -2%
Cc1nnc(SCC(=O)Nc2ccc3c(c2)OCCO3)n1N 11.3%
CC1=NC(C(F)(F)F)(C(F)(F)F)C2=C(CC(C)(C)CC2=O)N1Cc1ccco1 6%
Cc1occc(=O)c1O -5.2%
Cc1nn(Cc2cccc(C(=O)N3N=C(C(F)F)CC3(O)C(F)F)c2)c(C)c1[N+](=O)[O-] (stereo not given) -1.8%
Cc1ccc(-n2c(=S)[nH]c3sc4c(c3c2=O)CCC4)cc1 2.3%
Cn1c(SCC(=O)N2CCN(c3ccccc3)CC2)nnc1-c1ccco1 4.2%
CC(NS(=O)(=O)c1ccccc1)C(c1cccs1)N1CCN(C)CC1 (stereo not given) 1.7%
COc1ccc(C(C)=O)c(OC(=O)c2ccc(OC)c(OC)c2)c1 17.5%
CCOC(=O)C1(Cc2ccc(OC)cc2)CCN(C(=O)CCc2cccnc2)CC1 7.6%
O=C(COC(=O)/C=C/c1ccc(S(=O)(=O)N2CCOCC2)cc1)NCc1ccc(F)cc1 9.2%
Clc1cccc(-c2nnc3sc(-c4ccc5c(c4)OCO5)nn23)c1 9.8%
CCOC(=O)NC1(NCC(C)C)Oc2ccccc2O1 42.4%
COc1ccc(OC)c(C2CC(=O)N3CN(c4ccccc4)CSC3=C2C#N)c1 (stereo not given) 2.2%
O=C(CSc1ccc(-c2ccccn2)nn1)c1ccccc1 -14.4%
CC(=O)Nc1nonc1NC(C)=O 5.4%
COc1ccc(/C=N\NC(=O)COc2ccc(C(C)(C)C)cc2)cc1Cn1nc(C)cc1C -2.3%
Cc1cccc(NC(=O)C2CCN(S(=O)(=O)c3c(C)nn(C)c3C)CC2)n1 8.4%
O=S(=O)(c1ccc(Br)s1)N1CCC(Cc2ccccc2)CC1 1.1%
Oc1ccc(CNc2ccccc2F)c2cccnc12 45.3%
CC(C)C(C(=O)OCC(=O)c1cccc([N+](=O)[O-])c1)N1C(=O)[C@@H]2[C@H]3CC[C@H](C3)[C@@H]2C1=O (stereo not given in full) 21.3%
CCCOc1ccc(C2NC(=S)NC(C)=C2C(=O)c2ccccc2)cc1OC (stereo not given) -34.6%
CCCOc1ccc(C2/C(=C(/O)c3ccc(F)cc3)C(=O)C(=O)N2CCCN(C)C)cc1 (stereo not given) 16.2%
CCCCCNC(=O)c1ccc2c(=O)[nH]c3c(C(=O)NCC4CCCO4)sc(=S)n3c2c1 (stereo not given) 10.4%
Oc1ccc(Br)cc1/C=N/N1CCN(Cc2ccccc2)CC1 6.6%
CCSC1=NC2(CCCCC2)Nc2sc3c(c21)CCCC3 -35%
CC(/C=N/NC(=O)CSc1nc(C)cc(C)n1)=C\c1ccccc1 16.1%
O=C(c1nn2c(C(F)(F)F)cc(-c3cccs3)nc2c1Cl)N1CCCc2ccccc21 -11.4%
COc1ccc(N(CC(=O)Nc2ccc3c(c2)OCO3)S(C)(=O)=O)c(OC)c1 -4.4%
COc1cccc(CNc2ccc(S(N)(=O)=O)cc2)c1OC 6.1%
O=C(CSc1nccc(-c2ccc(Br)cc2)n1)NCCc1ccccc1 0.8%
Cc1cc(-c2ccco2)n(CC(=O)NCc2ccco2)n1 -9.3%
COCCN=c1scc(-c2ccccc2)n1/N=C/c1c[nH]c2ccccc12 25.3%

inhibition, active:
COc1cc(N=c2ssnc2Cl)c(OC)cc1Cl 98.9%
COc1ccc2c(c1)-c1nc(N)sc1CC2 73.3%
COc1ccc(O)c(/C=N/c2sc(C)c(C)c2C#N)c1 53.8%
CCn1c(SCC(=O)N/N=C/c2ccc(O)c(OC)c2)nc2ccccc21 61.7%
O=[N+]([O-])C1=CC=C2C(=NC3(CCCCC3)N2O)C1=NCCO 81.4%
CC(C)(C)N=C1C([N+](=O)[O-])=CC=C2C1=NC1(CCCCC1)N2O 76.2%
O=C(/N=C1\NC(=O)C(F)(C(F)(F)F)S1)NC1CCCCC1 (stereo not given) 74.7%
Cc1nccn1CC(=O)N/N=C/c1ccc(O)c(O)c1 64.4%
Oc1cccc(/C=N/NC(=S)NCCN2CCOCC2)c1O 66.9%
CNc1nc(-c2ccccc2)[n+](-c2ccc(C)cc2)s1 89.5%
O=C1CCN2C=Nc3cccc4ccc1c2c34 84.5%
CN(c1ccccc1)S(=O)(=O)c1cccc(C(=O)NCCc2ccc(O)c(O)c2)c1 54.9%
CCOC(=O)c1c(-c2cccs2)csc1N 51%
Cc1ccc(C2=NC(=O)/C(=C/c3cc(O)c(O)c(Br)c3)S2)cc1 81.3%
Oc1ccc(/C=N/Nc2ccc(C(F)(F)F)cn2)cc1O 61.6%
COc1ccc(OC)c(-c2nnc(NC(=O)C(C)Sc3nncn3C)s2)c1 (stereo not given) 97.9%
CN(C(=S)Nc1ccc(Oc2ccccc2)cc1)c1ccc(O)cc1 64%
Oc1ccc2ccccc2c1C=NC12CN3CCN(CN(C3)C1)C2 67.7%
CCOC(=O)c1sc(NC(=O)CSc2nnc(Cc3ccccc3)o2)c(C#N)c1C 72.4%
